Assay results reported in PubChem BioAssay AID2284369 (EPA ToxCast).
Results filed as inconclusive are left out. Active and inactive are the calls of the source. Rule for the calls: active = hit-call score of the fitted dose curve at least 0.9, where 1 is the maximum; inconclusive = response in the unintended direction; inactive = score below 0.9.

What follows are compounds tested on frog Estrogen Receptor (ER1), gene 398734 (assay: ATG_frER1_EcoTox2: Attagene TRANS-FACTORIAL EcoTox-2 HepG2 Assay for frog Estrogen Receptor (ER1)).
Description: ATG_EcoTox2 is a cell-based, multiplexed assay created by modifying the existing Attagene TRANS-FACTORIAL system to include a panel of nuclear receptors from some or all the following species: human (Homo sapiens), african clawed frog (Xenopus laevis), rainbow trout (Oncorhynchus mykiss), japanese medaka (Oryzias latipes), and zebrafish (Danio rerio). The ECOTOX2-FACTORIAL format uses HepG2, a human liver cell line, with measurements taken at 24 hours after chemical dosing in a 24-well plate. ATG_frER1_EcoTox2 is one of 29 assay components calculated in the ATG_EcoTox2 assay. It is designed to make measurements of mRNA induction, a form of inducible reporter, as detected with fluorescence intensity signals by Reverse transcription polymerase chain reaction (RT-PCR) and Capillary electrophoresis technology.The assay endpoint ATG_frER1_EcoTox2 was analyzed in the positive analysis fitting direction relative to DMSO as the negative control and baseline of activity. Using a type of inducible reporter, measures of mRNA for gain-of-signal activity can be used to understand the reporter gene at the transcription factor-level as they relate to the gene ER. Furthermore, this assay endpoint can be referred to as a primary readout, because this assay has produced multiple assay endpoints where this one serves a reporter gene function. To generalize the intended target to other relatable targets, this assay endpoint is annotated to the nuclear receptor intended target family, where the subfamily is steroidal.
Human liver HepG2 cells are transiently transfected with multiple reporter transcription units (MRTUs) in 6-well plates using FuGene 6 reagent (Roche; 3 ml FuGene/1 mg DNA). The MRTU constructs are regulated by a cis-regulating element (promoter). Each RTU expresses a GAL4-UAS that regulates the transcription of a nearby target reporter gene sequence. A major difference between the CIS and TRANS system is that in CIS activities of endogenous TFs are measured, whereas the TRANS assay evaluates changes in activities of exogenous, chimeric NR-Gal4 proteins. […] At the end of 24 hour incubation, total RNA was isolated using TriZol reagent (Invitrogen). The isolated RNA is then reverse-transcribed using oligo(dT) primer and Mo-MLV reverse transcriptase (Invitrogen) with DNAse I (Ambion) treatment for 30 min. The one-tenth of the produced cDNA was amplified by PCR using Taq DNA polymerase (Invitrogen) and two reporter sequence-specific primers. […] The fragments were purified using Qiaquick PCR columns (Qiagen), analyzed on an ABI 3130xL genetic analyzer (Applied Biosystems) with peak positions identified by using a set of X-rhodamine (ROX)-labeled MapMarker1000 molecular weight standards (BioVentures). […]

SMILES | AC50 | outcome
O=C(O)C(F)(F)C(F)(F)C(F)(F)C(F)(F)C(F)(F)C(F)(F)C(F)(F)F | 75 µM (active) | 
O=P(Oc1ccccc1)(Oc1ccccc1)Oc1ccccc1 |  | inactive
CCCCOCN(C(=O)CCl)c1c(CC)cccc1CC |  | inactive
O=S(=O)(O)C(F)(F)C(F)(F)C(F)(F)C(F)(F)C(F)(F)C(F)(F)F |  | inactive
